From PubChem BioAssay AID1159580 (chemical genetic matrix, 2015)
Where “and” joins values, the source holds several entries; their conditions need not be identical. Identical values can stand only once. About 2,000 (36%) of roughly 5,500 compounds were called active. Inconclusive results (about 18%) are left out. Cut-off read from the data, not from the text of the source: active = normalized growth mostly below about 0.91 (no sharp cut-off); inconclusive = no clear call, values can overlap the other calls; inactive = mostly above about 0.92. Some of the results follow.

Experiment: chemical genetic growth profiling, strain panel (AID 1159580);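 note: tested at 20 µM; growth read once vehicle control cultures reached saturation at 30 °C; 1 = growth at the plate median or of vehicle wells; lower values mean less growth of the strain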
Settings: S. cerevisiae deletion strains, growth OD

Measured: normalized growth

COc1c(O)cc(O)cc1O
inactive: locus YAL021C, strain ccr4, active compounds read low 1.01 | locus YAL026C, strain drs2, active compounds read low 1.02 | locus YAL030W, strain snc1, active compounds read low 0.999 | locus YBL061C, strain skt5, active compounds read low 0.996 | locus YBR009C, strain hhf1, active compounds read low 1.02 | locus YBR021W, strain FUR4, active compounds read low 0.985 | locus YBR023C, strain chs3, active compounds read low 1.01 | locus YBR171W, strain sec66, active compounds read low 0.994 | locus YBR229C, strain ROT2, active compounds read low 1 | locus YBR231C, strain swc5, active compounds read low 1.01 | locus YBR279W, strain paf1, active compounds read low 1 | locus YCL011C, strain gbp2, active compounds read low 1.01 | locus YCL016C, strain dcc1, active compounds read low 1.01 | locus YCL029C, strain bik1, active compounds read low 1.02 | locus YCL061C, strain MRC1, active compounds read low 1 | locus YCL069W, strain vba3, active compounds read low 1 | locus YCR088W, strain abp1, active compounds read low 0.992 | locus YDL005C, strain med2, active compounds read low 0.983 | locus YDL035C, strain GPR1, active compounds read low 1.07 | locus YDL040C, strain nat1, active compounds read low 0.981 | locus YDL074C, strain BRE1, active compounds read low 1.06 | locus YDL101C, strain DUN1, active compounds read low 0.992 | locus YDL185W, strain tfp1, active compounds read low 0.978 | locus YDL192W, strain arf1, active compounds read low 1 | locus YDR001C, strain nth1, active compounds read low 1 | locus YDR069C, strain doa4, active compounds read low 1 | locus YDR101C, strain arx1, active compounds read low 1.04 | locus YDR137W, strain rgp1, active compounds read low 1.04 | locus YDR159W, strain sac3, active compounds read low 0.976 | locus YDR162C, strain NBP2, active compounds read low 1.06 | locus YDR195W, strain ref2 0.951 | locus YDR297W, strain sur2, active compounds read low 0.998 | locus YDR318W, strain mcm21, active compounds read low 1 | locus YDR334W, strain swr1, active compounds read low 0.994 | locus YDR335W, strain msn5, active compounds read low 1 | locus YDR388W, active compounds read low 0.997 | locus YDR392W, strain spt3, active compounds read low 1.01 | locus YDR502C, strain sam2, active compounds read low 0.998 | locus YEL003W, strain gim4, active compounds read low 1.02 | locus YEL037C, strain rad23, active compounds read low 1 | locus YEL061C, strain CIN8 (second series), active compounds read low 1.01 | locus YEL061C, strain CIN8, active compounds read low 1.01 | locus YER015W, strain faa2, active compounds read low 1 | locus YER016W, strain bim1, active compounds read low 0.996 | locus YER110C, active compounds read low 0.991 | locus YER111C, strain swi4, active compounds read low 0.989 | locus YER155C, strain BEM2 (second series), active compounds read low 1.02 | locus YER155C, strain BEM2, active compounds read low 0.989 | locus YER167W, strain BCK2, active compounds read low 1 | locus YFR010W, strain ubp6, active compounds read low 0.999 | locus YGL078C, strain dbp3, active compounds read low 0.969 | locus YGL086W, strain mad1, active compounds read low 1.01 | locus YGL167C, strain pmr1, active compounds read low 0.998 | locus YGL173C, strain kem1, active compounds read low 0.999 | locus YGL227W, strain vid30, active compounds read low 0.988 | locus YGL240W, strain doc1, active compounds read low 0.992 | locus YGL248W, strain PDE1, active compounds read low 0.996 | locus YGL253W, strain hxk2, active compounds read low 1.01 | locus YGR078C, strain PAC10, active compounds read low 1.02 | locus YGR135W, strain pre9, active compounds read low 0.972 | locus YGR252W, strain gcn5, active compounds read low 0.997 | locus YHR013C, strain ard1, active compounds read low 1.01 | locus YHR027C, strain rpn1, active compounds read low 0.988 | locus YHR030C, strain SLT2, active compounds read low 1.01 and 1.05 | locus YHR079C, strain IRE1 (second series), active compounds read low 0.997 | locus YHR079C, strain IRE1, active compounds read low 1.02 | locus YHR094C, strain hxt1, active compounds read low 1 | locus YHR129C, strain ARP1, active compounds read low 0.998 | locus YHR142W, strain chs7, active compounds read low 1.03 | locus YHR200W, strain rpn10, active compounds read low 0.984 | locus YIL066C, strain RNR3, active compounds read low 1 | locus YIL073C, strain SPO22, active compounds read low 1.05 | locus YIL125W, strain kgd1, active compounds read low 1 | locus YIR030C, strain dcg1, active compounds read low 1.01 | locus YJL092W, strain hpr5, active compounds read low 0.995 | locus YJL095W, strain BCK1 (second series), active compounds read low 1 | locus YJL095W, strain BCK1, active compounds read low 0.998 and 1.05 | locus YJL115W, strain asf1, active compounds read low 0.992 | locus YJL129C, strain trk1, active compounds read low 0.989 | locus YJL134W, strain LCB3, active compounds read low 0.997 | locus YJL154C, strain vps35, active compounds read low 0.995 | locus YJL164C, strain tpk1, active compounds read low 1.01 | locus YJL166W, strain qcr8, active compounds read low 1.05 | locus YJL168C, strain set2, active compounds read low 1 | locus YJL187C, strain SWE1 (second series), active compounds read low 0.997 | locus YJL187C, strain SWE1, active compounds read low 1 | locus YJR043C, strain POL32, active compounds read low 1.07
